{"source": "PubChem BioAssay (EPA / NIEHS)", "key": {"[1]": {"test": "STM_H9_CystineISnorm_perc: Stemina devTOX quickPredict H9 human embryonic stem cell (hESC)-based Assay for Cystine (CYSS) Metabolite Biomarker, Normalized (AID 2283713; active means hit-call score of the fitted dose curve at least 0.9, where 1 is the maximum; inactive means score below 0.9)", "summary_of_the_method": "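UPLC-HRMS read-out: endogenous cystine peak area in spent medium, normalized to isotope-labeled internal standard and to median of 0.1% DMSO controls. Pluripotent H9 cells, 72h exposure, daily medium/compound replenishment; medium from last 24h sampled.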"}, "[2]": {"test": "Tanguay_ZF_120hpf_ActivityScore_legacy: (Legacy) Oregon State University Tanguay Lab 120 Hour Post-fertilization zebrafish Assay Score for Activity (AID 2283742);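 on AC50: dechorionated Tropical 5D wild-type zebrafish embryos held singly per well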", "summary_of_the_method": "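Dechorionated 5D embryos, one per well, static exposure 6–120 hpf, 28C, sealed and dark; final DMSO 0.64% (vol/vol). Brightfield binary scoring of mortality plus 18 endpoints; gain-of-signal fit versus DMSO baseline.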"}, "[3]": {"test": "ACEA_AR_agonist_AUC_viability: ACEA Biosciences xCELLigence Real-Time Cell Analysis on Androgen Receptor Agonism for Viability (AID 2283775)", "summary_of_the_method": "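Viability endpoint from xCELLigence impedance in 22Rv1 prostate cells at 80 h. Eight-point series, 100 uM maximum final.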"}, "[4]": {"test": "STM_H9_OrnCyssISnorm_ratio: Stemina devTOX quickPredict H9 human embryonic stem cell (hESC)-based Assay for Ornithine (ORN):Cystine (CYSS) Ratio (AID 2283714)", "summary_of_the_method": "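UPLC-HRMS of spent media: ORN/CYSS ratio of internal-standard-normalized percentages, DMSO (0.1%) baseline. Pluripotent H9 hESCs, 72h exposure, daily re-dosing with fresh media; last 24h media collected.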"}, "[5]": {"test": "CEETOX_H295R_MTT_cell_viability: Viability Assessment in the CeeTox HT-H295R MTT Assay (AID 2283718; active means hit-call score of the fitted dose curve at least 0.9, where 1 is the maximum; inactive means score below 0.9;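 on AC50: curve fitted both ways so AC50 may mark viability loss or gain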)", "summary_of_the_method": "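Human H295R adrenal cells, prestimulated 48 h with 10 uM forskolin, were exposed 48 h to chemicals in 0.1% DMSO. Viability was measured in the same wells by MTT (0.5 mg/ml, 4 h, 37 C), absorbance 570/650 nm, as percent of controls.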"}, "[6]": {"test": "ACEA_AR_antagonist_AUC_viability: ACEA Biosciences xCELLigence Real-Time Cell Analysis on Androgen Receptor Antagonism for Viability (AID 2283776);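 further: 22Rv1 human prostate cancer cells growing on impedance electrode plates; hits lower the growth signal relative to DMSO meaning cytotoxicity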", "summary_of_the_method": "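Impedance read-out (RT-CES): area under growth curve at 80 h post-dose, loss of signal scored vs DMSO baseline. 22Rv1 cells; 8-pt 1:4 series, top 100 uM final, ≤0.5% DMSO; biological duplicate.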"}, "[7]": {"target": "Luciferin 4-monooxygenase (Photinus pyralis) (UniProt P08659)", "sequence (P08659 whole entry, looked up)": "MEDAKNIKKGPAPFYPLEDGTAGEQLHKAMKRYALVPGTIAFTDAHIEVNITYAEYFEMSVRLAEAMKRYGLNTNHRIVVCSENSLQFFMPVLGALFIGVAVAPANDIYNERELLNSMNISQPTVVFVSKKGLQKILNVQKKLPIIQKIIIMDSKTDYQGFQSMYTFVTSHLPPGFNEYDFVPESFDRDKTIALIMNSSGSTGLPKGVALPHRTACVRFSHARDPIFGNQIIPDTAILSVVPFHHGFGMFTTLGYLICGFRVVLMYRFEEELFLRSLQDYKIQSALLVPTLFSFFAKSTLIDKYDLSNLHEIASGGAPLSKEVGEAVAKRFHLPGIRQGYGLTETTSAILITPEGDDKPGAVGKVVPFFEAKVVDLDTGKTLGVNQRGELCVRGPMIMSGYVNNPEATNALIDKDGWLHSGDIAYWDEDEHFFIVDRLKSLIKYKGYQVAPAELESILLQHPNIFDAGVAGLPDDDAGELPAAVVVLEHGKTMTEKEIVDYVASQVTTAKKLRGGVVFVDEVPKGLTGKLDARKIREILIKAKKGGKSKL", "test": "CCTE_Simmons_QuantiLum_inhib_2: CCTE's Firefly Luciferase Inhibition Assay, Simmons Lab (AID 2283767)", "summary_of_the_method": "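Cell-free QuantiLum luciferase, 5 ng/well; compounds 5 nM–87.5 uM final, 8 conc, 0.5% DMSO; 30 min, 37C, dark. Detection reagent (150 uM D-luciferin, 147 uM dATP, CoA, DTT, pH 7.8 final) injected per well, kinetic luminescence. Triplicate biological replicates.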"}, "[8]": {"tested_on": "zebrafish Estrogen Receptor (ESR2B), gene 317733", "test": "ATG_zfER2b_XSP1: Attagene TRANS-FACTORIAL Multi-Species (XSP1) HepG2 Assay for zebrafish Estrogen Receptor (ESR2B) (AID 2283773)", "summary_of_the_method": "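Multiplexed TRANS format in transfected HepG2 liver cells, chimeric NR-Gal4 from zebrafish ESR2B. 24 h dosing; medium contains 3 nM 6-alpha-fluorotestosterone. mRNA induction by RT-PCR/CE, positive direction vs DMSO.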"}, "[9]": {"tested_on": "frog Estrogen Receptor (ESR2), gene 100174814", "test": "ATG_frER2_XSP1: Attagene TRANS-FACTORIAL Multi-Species (XSP1) HepG2 Assay for frog Estrogen Receptor (ESR2) (AID 2283774)", "summary_of_the_method": "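HepG2, transient MRTU transfection (GAL4-UAS reporters, exogenous NR-Gal4 chimeras); 24 h compound exposure; 3 nM 6α-fluorotestosterone co-added; total RNA → RT-PCR → 6-FAM primer extension → HpaI → CE. Positive direction vs DMSO.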"}, "[10]": {"test": "ArunA_CellTiter_hNC: Viability Assessment in the ArunA Biomedical's Oris Neural Crest (hNC) Cell Migration Assay (AID 2283752)", "summary_of_the_method": "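hNC cells (H9 ESC-derived), 60,000/well, Matrigel, LIF + bFGF medium; 16 h 37C attachment; 72 h compound in test medium; CellTiter Aqueous One read-out; loss-of-signal vs DMSO baseline.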"}, "[11]": {"test": "ArunA_CellTiter_hNP: Viability Assessment in the ArunA Biomedical's Oris Neural Crest (hNC) Cell Migration Assay (AID 2283753)", "summary_of_the_method": "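Viability read with CellTiter 96 Aqueous One after 72 h chemical exposure of human hNP1 neuroprogenitors, which were plated on Matrigel in LIF/bFGF medium 16 h beforehand. Endpoint fitted in positive direction relative to DMSO.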"}, "[12]": {"test": "ArunA_Migration_hNP: ArunA Biomedical's Oris Neuroprogenitor (hNP) Cell Migration Assay (AID 2283754)", "summary_of_the_method": "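Readout is calcein-AM fluorescence (ex494/em517) of cells migrating into the detection zone, relative to DMSO. hNP1 cells (H9-derived) grown on Matrigel behind stoppers 16 h, then stoppers pulled and chemical applied 72 h; cytochalasin D as control.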"}, "[13]": {"test": "ArunA_Migration_hNC: ArunA Biomedical's Oris Neural Crest (hNC) Cell Migration Assay (AID 2283755)", "summary_of_the_method": "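Calcein-AM fluorescence (ex494 nm/em 517 nm) in the stopper-defined detection zone quantifies migration of hNC cells after 72 h chemical exposure; 60,000 cells/well plated on Matrigel with LIF and bFGF, 16 h pre-incubation. DMSO baseline.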"}, "[14]": {"test": "ArunA_NOG_NucleusCount: ArunA Biomedical's Neurite Outgrowth (NOG) Assay for Nucleus Count (AID 2283756)", "summary_of_the_method": "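Viable neuron count, from Hoechst nuclei passing size and intensity gates, imaged at 20x on differentiated H9-derived human neurons. Exposure lasted 48 h from seeding; activity was scored relative to DMSO.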"}, "[15]": {"test": "ArunA_NOG_NeuriteLength: ArunA Biomedical's Neurite Outgrowth (NOG) Assay for Neurite Length (AID 2283757)", "summary_of_the_method": "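Total neurite length per neuron, from traced βIII-tubulin-labelled processes longer than 10 um on viable Hoechst-gated cells, was scored as decrease from DMSO. Cells were hESC (H9)-derived neurons given 48 h chemical exposure immediately after seeding.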"}, "[16]": {"test": "ArunA_NOG_NeuritesPerNeuron: ArunA Biomedical's Neurite Outgrowth (NOG) Assay for Neurites Per Neuron (AID 2283758)", "summary_of_the_method": "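Differentiated human H9-derived neurons exposed to chemicals for 48 h from seeding, then stained with Hoechst and βIII-tubulin/DyLight 488. Automated imaging counted neurites (processes >10 um) per valid neuron; loss of signal versus DMSO scored.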"}, "[17]": {"target": "zebrafish Estrogen Receptor (ESR1), esr1 (gene 259252) (UniProt P57717)", "sequence (P57717 whole entry, looked up, the tested form may be a part)": "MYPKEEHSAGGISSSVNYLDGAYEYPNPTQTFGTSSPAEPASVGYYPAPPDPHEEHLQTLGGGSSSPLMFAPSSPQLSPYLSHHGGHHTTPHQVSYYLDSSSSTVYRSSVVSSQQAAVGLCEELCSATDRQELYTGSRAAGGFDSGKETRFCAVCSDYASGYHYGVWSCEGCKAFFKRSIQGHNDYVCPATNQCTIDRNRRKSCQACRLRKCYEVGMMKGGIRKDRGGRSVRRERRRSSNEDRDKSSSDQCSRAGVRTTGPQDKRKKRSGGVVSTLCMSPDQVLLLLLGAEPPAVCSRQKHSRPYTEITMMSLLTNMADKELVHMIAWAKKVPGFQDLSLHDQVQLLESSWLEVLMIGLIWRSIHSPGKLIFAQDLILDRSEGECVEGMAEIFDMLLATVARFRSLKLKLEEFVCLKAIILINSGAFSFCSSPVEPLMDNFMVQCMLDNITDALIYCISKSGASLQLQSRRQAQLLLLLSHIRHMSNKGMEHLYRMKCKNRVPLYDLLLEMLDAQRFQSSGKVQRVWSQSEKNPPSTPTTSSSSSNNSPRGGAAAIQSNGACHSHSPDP", "test": "ATG_zfER1_XSP1: Attagene TRANS-FACTORIAL Multi-Species (XSP1) HepG2 Assay for zebrafish Estrogen Receptor (ESR1) (AID 2283772)", "summary_of_the_method": "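Trans-activation readout: transfected zebrafish ER-Gal4 drives a UAS reporter in human HepG2 liver cells. After 24 h compound exposure (medium containing 3 nM 6-alpha-fluorotestosterone), induced reporter transcripts were quantified by RT-PCR with capillary electrophoresis, relative to DMSO.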"}}, "note": "Inconclusive results are not listed. Activity calls are given as the source filed them. How the source made its calls, unless noted: active means hit-call score of the fitted dose curve at least 0.9, where 1 is the maximum; inconclusive means response in the unintended direction; inactive means score below 0.9.", "data": [{"smiles": "Cn1c(=O)c2[nH]cnc2n(C)c1=O", "values": [{"measurement": "outcome", "setting": "[1]", "value": "inactive"}, {"measurement": "outcome", "setting": "[2]", "value": "inactive"}, {"measurement": "outcome", "setting": "[3]", "value": "inactive"}]}, {"smiles": "NC(=O)N1c2ccccc2C=Cc2ccccc21", "values": [{"measurement": "AC50", "setting": "[1]", "value": "4.32 µM (active)"}, {"measurement": "AC50", "setting": "[4]", "value": "4.18 µM (active)"}, {"measurement": "AC50", "setting": "[2]", "value": "0.0251 µM (active)"}]}, {"smiles": "Nc1ccn([C@@H]2O[C@H](CO)[C@@H](O)[C@@H]2O)c(=O)n1", "values": [{"measurement": "AC50", "setting": "[1]", "value": "0.142 µM (active)"}, {"measurement": "AC50", "setting": "[4]", "value": "0.203 µM (active)"}, {"measurement": "AC50", "setting": "[5]", "value": "1.43 µM (active)"}, {"measurement": "outcome", "setting": "[2]", "value": "inactive"}, {"measurement": "AC50", "setting": "[3]", "value": "1.22 µM (active)"}]}, {"smiles": "CC(C)c1nnc2ccc(-c3ocnc3-c3cc(F)ccc3F)cn12", "values": [{"measurement": "outcome", "setting": "[5]", "value": "inactive"}, {"measurement": "outcome", "setting": "[2]", "value": "inactive"}, {"measurement": "AC50", "setting": "[3]", "value": "66.8 µM (active)"}, {"measurement": "AC50", "setting": "[6]", "value": "37.1 µM (active)"}]}, {"smiles": "CCCCCCCCCCCCCCO", "values": [{"measurement": "outcome", "setting": "[5]", "value": "inactive"}, {"measurement": "outcome", "setting": "[2]", "value": "inactive"}, {"measurement": "AC50", "setting": "[3]", "value": "50 µM (active)"}]}, {"smiles": "CCCCN1C(=O)[C@@H]([C@H](O)C2CCCCC2)NC(=O)C12CCN(Cc1ccc(Oc3ccc(C(=O)O)cc3)cc1)CC2", "values": [{"measurement": "AC50", "setting": "[1]", "value": "2.26 µM (active)"}, {"measurement": "AC50", "setting": "[4]", "value": "2.14 µM (active)"}, {"measurement": "outcome", "setting": "[2]", "value": "inactive"}]}, {"smiles": "OC(Cn1cncn1)(Cn1cncn1)c1ccc(F)cc1F", "values": [{"measurement": "outcome", "setting": "[1]", "value": "inactive"}, {"measurement": "outcome", "setting": "[4]", "value": "inactive"}, {"measurement": "outcome", "setting": "[2]", "value": "inactive"}, {"measurement": "outcome", "setting": "[3]", "value": "inactive"}]}, {"smiles": "O=C1CN(N=Cc2ccc([N+](=O)[O-])o2)C(=O)N1", "values": [{"measurement": "AC50", "setting": "[1]", "value": "5.91 µM (active)"}, {"measurement": "AC50", "setting": "[4]", "value": "6.21 µM (active)"}, {"measurement": "outcome", "setting": "[2]", "value": "inactive"}]}, {"smiles": "O=c1[nH]cnc2c1ncn2[C@H]1CC[C@@H](CO)O1", "values": [{"measurement": "outcome", "setting": "[1]", "value": "inactive"}, {"measurement": "outcome", "setting": "[2]", "value": "inactive"}, {"measurement": "outcome", "setting": "[3]", "value": "inactive"}]}, {"smiles": "CCCOc1ccc(S(=O)(=O)N2CCN(CC)CC2)cc1-c1nc2c(CC)n(Cc3ccccn3)nc2c(=O)[nH]1", "values": [{"measurement": "outcome", "setting": "[5]", "value": "inactive"}, {"measurement": "outcome", "setting": "[2]", "value": "inactive"}, {"measurement": "outcome", "setting": "[3]", "value": "inactive"}]}, {"smiles": "C=CCc1cc(S(=O)(=O)c2ccc(O)c(CC=C)c2)ccc1O", "values": [{"measurement": "outcome", "setting": "[5]", "value": "inactive"}, {"measurement": "outcome", "setting": "[2]", "value": "inactive"}, {"measurement": "outcome", "setting": "[7]", "value": "inactive"}, {"measurement": "AC50", "setting": "[8]", "value": "1.68 µM (active)"}, {"measurement": "AC50", "setting": "[9]", "value": "1.53 µM (active)"}, {"measurement": "AC50", "setting": "[3]", "value": "24.3 µM (active)"}, {"measurement": "AC50", "setting": "[6]", "value": "24.5 µM (active)"}]}, {"smiles": "c1ccc2cc3ccccc3cc2c1", "values": [{"measurement": "outcome", "setting": "[5]", "value": "inactive"}, {"measurement": "outcome", "setting": "[2]", "value": "inactive"}, {"measurement": "outcome", "setting": "[7]", "value": "inactive"}, {"measurement": "outcome", "setting": "[3]", "value": "inactive"}]}, {"smiles": "C[C@]12C=CC(=O)C=C1CC[C@H]1[C@@H]3C[C@@H](O)[C@](O)(C(=O)CO)[C@@]3(C)C[C@H](O)[C@@]12F", "values": [{"measurement": "outcome", "setting": "[1]", "value": "inactive"}, {"measurement": "outcome", "setting": "[5]", "value": "inactive"}, {"measurement": "AC50", "setting": "[2]", "value": "0.00064 µM (active)"}]}, {"smiles": "CCN(CC)C(=S)SSC(=S)N(CC)CC", "values": [{"measurement": "AC50", "setting": "[1]", "value": "0.682 µM (active)"}, {"measurement": "AC50", "setting": "[4]", "value": "0.325 µM (active)"}, {"measurement": "outcome", "setting": "[5]", "value": "inactive"}, {"measurement": "AC50", "setting": "[2]", "value": "0.831 µM (active)"}, {"measurement": "AC50", "setting": "[10]", "value": "8.19 µM (active)"}, {"measurement": "AC50", "setting": "[11]", "value": "7.2 µM (active)"}, {"measurement": "AC50", "setting": "[12]", "value": "0.405 µM (active)"}, {"measurement": "AC50", "setting": "[13]", "value": "8.55 µM (active)"}, {"measurement": "AC50", "setting": "[14]", "value": "18.4 µM (active)"}, {"measurement": "AC50", "setting": "[15]", "value": "15.5 µM (active)"}, {"measurement": "AC50", "setting": "[16]", "value": "14.5 µM (active)"}, {"measurement": "outcome", "setting": "[17]", "value": "inactive"}, {"measurement": "AC50", "setting": "[3]", "value": "25.8 µM (active)"}]}]}
